About 79,000 compounds went through this panel and 15% of them were active in at least one assay; those are over-represented in the sample as a whole. Unmarked numbers belong to inactive results. Active and inactive are the calls of the source. No stated cut-off is given here; in the data, active means growth inhibition above about 70%; inactive means the rest.
Experiment: NCI Yeast Anticancer Drug Screen. Data for the mec2-1 strain (AID 157)
Settings: S. cerevisiae mec2-1 strain, at 50.0 µM (retest, dose inferred, filed as 5.0), stronger effect = higher value
Method in brief: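 Each compound was tested on mec2-1 yeast, a strain altered in DNA damage repair or cell cycle control. Growth inhibition is reported relative to vehicle.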

| Compound | growth inhibition |
| --- | --- |
| Oc1ccc2oc3ccccc3c2c1 | 87% (active) |
| O=C(O)Cc1cc(I)c(Oc2ccc(O)c(I)c2)c(I)c1 | 98% (active) |
| O=C(O)/C(=C\c1ccc(Cl)cc1)c1ccc(C(F)(F)F)cc1[N+](=O)[O-] | 90% (active) |
| Fc1ccc(NC(=S)SCc2ccccc2)cc1 | 18% |
| CN(C)c1ccccc1CC(c1c[nH]c2ccccc12)c1c[nH]c2ccccc12 | 93% (active) |
| O=C(c1ccccc1)N1CCN(c2cccc(Cl)c2)CC1 | 2% |
| [C-]#[N+]C(C)(c1ccccc1)c1ccccc1 | 47% |
| Nc1ccccc1[S][Sn]([c]1ccccc1)([c]1ccccc1)[c]1ccccc1 | 98% (active) |
| O=C1C(Cl)=C(Cl)C(=O)c2cc(Cl)c(Cl)cc21 | 99% (active) |
| CCCCCCCNC1CCCc2cc(OC)ccc21 (stereo unspecified) | 31% |
| NCCc1ccc2oc3cc(=O)c4ccccc4c-3nc2c1 | 30% |
| C/C=C/c1cc2c(cc1O)CC[C@@H]1[C@@H]2CC[C@]2(C)[C@@H](O)CC[C@@H]12 | 98% (active) |
| c1ccc(SSc2ccccn2)nc1 | 99% (active) |
| COC1=C2C[C@@H](C)C[C@@H](OC)[C@@H](O)[C@H](C)/C=C(\C)[C@@H](OC(N)=O)[C@H](OC)/C=C\C=C(/C)C(=O)NC(=CC1=O)C2=O | 91% (active) |
| NCc1ccccc1-c1c2nc(c(-c3ccccc3CN)c3ccc([nH]3)c(-c3ccccc3CN)c3nc(c(-c4ccccc4CN)c4ccc1[nH]4)C=C3)C=C2 | 83% (active) |
| Cc1cc(C)n2nc(N)c(C#N)c2c1C#N | 0% |
